# Test results: ChEMBL document CHEMBL1157539, “Thousands of chemical starting points for antimalarial lead identification” (Nature, 2010)
# Key:
# Format in all cases: functional
# Plasmodium falciparum [1] = assay: GSK_TCMDC: Inhibition of Plasmodium falciparum 3D7 in whole red blood cells, using parasite LDH activity as an index of growth. Test compounds present at 2uM
# Plasmodium falciparum [2] = assay: GSK_TCMDC: Inhibition of Plasmodium falciparum Dd2 in whole red blood cells, using parasite LDH activity as an index of growth. Test compounds present at 2uM
# HepG2 = assay: GSK_TCMDC: Percent inhibition of human HepG2 cell line. Test compounds present at 10uM.
Compound,Inhibition (Plasmodium falciparum [1]) [%],Inhibition (Plasmodium falciparum [2]) [%],Inhibition (HepG2) [%]
O=C(Nc1cccc(-c2nn3ccccc3c2-c2ccnc(Nc3ccc(-c4cc[nH]n4)cc3)n2)c1)c1c(F)cccc1F,98,98,68
CC(C)C1=C[C@H]2C[C@]3(C4OCCO4)[C@@H]4CC[C@@H](C)[C@H]4C[C@@]2(C(=O)OCC2COCO2)[C@]13C(=O)OC(c1ccccc1)c1ccccc1 (some centres not stated),92,96,2
CC(=O)Oc1c(C2CCN(CCCCNC(=O)c3ccc(NC(=O)c4ccc(Cl)cc4)cc3)CC2)ccc2ccccc12,100,92,24
O=C(NCCCN1CCOCC1)c1csc(Nc2ccc(Cl)c(Cl)c2)n1,92,23,5
CC1CN(Cc2ccc(C#N)cc2)CCN1c1ccc(NC(=O)c2cccs2)cc1.O=C(O)C(F)(F)F (configuration not stated),93,89,8
O=C(/C=C/c1ccc(-c2ccccc2)cc1)NCCCCCN1CCC(c2c[nH]c3ccccc23)CC1,97,23,91
COc1ccc2nccc([C@@H](O)CN3CCC(NC(=O)C(c4cc5ccccc5o4)N4CCN(c5ccccc5OC)CC4)CC3)c2c1 (some centres not stated),99,83,14
CCCC(C)NC(=O)c1cnn(-c2ccc(C(C)(C)C)cc2)c1OCc1ccc(Br)cc1 (configuration not stated),84,64,17
Cc1cc(NCCc2cccc(F)c2)nc(NC(=N)Nc2cccc(C(F)(F)F)c2)n1,100,99,42
CC1CN(c2ccc(C(=O)NCC3CC3)cc2NC(=O)OCc2ccccc2)CC(C)O1.O=C(O)C(F)(F)F (configuration not stated),91,76,0
CC[C@@H]([C@@H](Cc1cc2ccccc2s1)C(=O)N[C@@H](CCCCNC(=O)OCc1ccccc1)C(=O)Nc1ccccn1)N(O)C=O,96,70,36
O=C(Cc1c[nH]cn1)Nc1ccc(-c2ccc(-c3nc4cc(C(F)(F)F)ccc4[nH]3)s2)cc1,100,99,48
CC(C)CN(c1nc(C(=O)NNC(=O)[C@H](CC2CC2)NC(=O)c2cc3cc(OCCN4CCCCC4)ccc3o2)cs1)C1CC1,97,98,2
COc1ccc2nccc([C@@H](O)CN3CCC(NC(=O)C(=Cc4ccc(C#N)cc4)c4ccc(-c5ccccc5)cc4)CC3)c2c1,100,84,5
CN(C)c1ccc(NC2=NC(N)=NC(C)(C)N2)cc1,95,5,0
COc1ccc2ccc(F)c(CC(=O)N3CCOC(CNCc4cccc(-c5ccc(F)cc5)n4)C3)c2n1 (configuration not stated),92,1,5
Cc1c(Cn2ncc(N3CCC(N)CC3)c(Cl)c2=O)cccc1NC(=O)Nc1ccc(-c2ccccc2)cc1.O=C(O)C(F)(F)F,97,43,19
Cl.N=C(N)c1ccc2[nH]c(SCc3ccccc3)nc2c1,97,100,0
Cn1c(Nc2cc(C(C)(C)C)on2)nc2cc(Nc3ccnc(Nc4cccc(S(=O)(=O)N5CCOCC5)c4)n3)ccc21,100,96,32
CC(C)C1CCc2nc(N)nc(N)c2C1.Cl (configuration not stated),95,0,70

Compound,Inhibition (Plasmodium falciparum [1]) [%],Inhibition (Plasmodium falciparum [2]) [%],Inhibition (HepG2) [%]
CS(=O)(=O)c1ccc(-n2nc(C(F)(F)F)cc2-c2ccc(C=NOCC(=O)O)o2)cc1,87,0,0
CC(=O)Nc1ccc(Cl)c(Cl)c1,95,98,5
COc1ccc2nccc([C@@H](O)CN3CCC(NCc4cc5c(F)ccc(F)c5[nH]4)CC3)c2n1.CS(=O)(=O)O,100,76,22
COc1ccc2nc3cc(Cl)ccc3c(NCCCN3CCNCC3)c2c1.Cl,100,74,18
COc1ccc(CON2C(=N)N=C(N)NC2(C)C)cc1OC.Cl,96,97,68
C=CCN(C(=O)c1ccc(Cl)c([N+](=O)[O-])c1)c1nc(-c2ccccc2)cs1,100,99,0
Cc1cccc2nc(-c3cccc(-c4ccc(CNCCCN5CCCC5=O)cc4)c3)[nH]c12.O=C(O)C(F)(F)F,100,38,5
O=c1cc(NCCCNCc2[nH]c3cc(Cl)cc(Cl)c3c2Cn2cccn2)[nH]c2ccccc12,86,2,5
C[C@H](Nc1nc(C(Oc2ccccc2)c2ccccc2)nc2[nH]ncc12)c1ccccc1 (some centres not stated),100,56,15
COc1ccc2nc3cc(Cl)ccc3c(NCCO)c2c1.Cl,100,93,12
Cl.Nc1nc(N)c2c(ccc3nn(Cc4cccnc4)cc32)n1,96,0,41
COc1ccc(-c2ccc(NC(=O)c3cccc(C#N)c3)cc2)cc1CN1CCCN(C)CC1.O=C(O)C(F)(F)F,100,70,26
COc1cc(CS(C)(=O)=O)ccc1Nc1nccc(-c2c(-c3cccc(NC(=O)c4c(F)cccc4F)c3)nn3ccccc23)n1,92,71,46
CC(=O)NCCNc1nccc(N2CCc3ncnc(Nc4ccc(OCc5ccccn5)c(Cl)c4)c3C2)n1,99,99,0
CN1CCC(N2CCN(Cc3cccc(-c4ccc(-c5nc6cc(C(F)(F)F)ccc6[nH]5)cc4)c3)CC2)CC1.O=C(O)C(F)(F)F,100,91,100
Cc1ccc2c(=NN=Cc3cccc(Cl)c3)cc(C)[nH]c2c1,96,52,50
COc1ccccc1C1CCN(C2CCC(NC(=O)c3cc4cc(C(C)C)ccc4[nH]3)CC2)CC1 (configuration not stated),100,98,100
CC(=O)c1ccc(NC(=O)NNC(=O)c2ccc(CCN3CCC(c4nc(COCC(F)(F)F)c(-c5ccc(F)cc5)o4)CC3)cc2)cc1,96,27,17
O=C1Nc2cccc3c2C1(CCCN1CCC(c2c[nH]c4cc(C(F)(F)F)ccc24)CC1)CCC3 (configuration not stated),89,37,91
O=C(Nc1ccc(-c2ccc(-c3nc4cc(C(F)(F)F)ccc4[nH]3)s2)cc1)c1ccoc1,94,54,9

Compound,Inhibition (Plasmodium falciparum [1]) [%],Inhibition (Plasmodium falciparum [2]) [%],Inhibition (HepG2) [%]
CCn1c(CN2CCN(Cc3ccccc3)CC2)nc2cc(NC(=O)c3cccs3)ccc21,97,95,0
COc1cc2nc(NC3CCN(Cc4ccccc4)CC3)nc(N)c2cc1OC,100,30,27
Cc1ccc(F)c(OC2CCN(c3ccc(C(=O)NC4CC4)cn3)CC2)c1,92,72,10
CCC[C@@H]([C@@H](CC1CCCCC1)C(=O)N[C@H](C(=O)Nc1nccs1)C(C)(C)SC)N(O)C=O,97,98,51
Cc1cnc(N2CCN(CCCN3CCCC3)CC2)nc1Oc1ccc(-n2ccnc2)cc1.O=C(O)C(F)(F)F,99,82,12
Cc1cc(N(C)CCCN(C)C)nc(Nc2ccc(Cl)cc2)n1,100,79,7
COc1ccc(N2CCN(CCCCNC(=O)c3ccc(NC(=O)c4cc(Cl)cc(Cl)c4)cc3)CC2)c(OC)c1.Cl,100,84,21
CCCc1cc(C(=O)N[C@@H](Cc2ccccc2)[C@H](O)CNC(C)(C)c2cccc(OC)c2)c(F)c(N2CCCC2=O)c1.O=CO,98,98,7
Cc1c(C)n(C2CCCC2)c2ncnc(OC3CCN(CC(=O)NCC4CC4)CC3)c12,89,89,20
CC(C)c1ccc(S(=O)(=O)N(c2ccc3c(c2)OCO3)C2CCN(Cc3ccccc3)C2)cc1 (configuration not stated),100,92,1
Oc1ccccc1-c1nc2cccnc2n1CCc1cccc(C(F)(F)F)c1,93,36,4
CCn1c(-c2nonc2N)nc2c(-c3cccc(NC(=O)Nc4cccc(C(F)(F)F)c4)c3)ncc(OCCCN)c21.O=C(O)C(F)(F)F,95,70,21
CN(C)CCNc1cc(-c2cccnc2)nc(-c2ccncc2)n1,100,98,33
O=C(NCCCCN1CCC(c2ccc3c(c2OCC2CC2)CCCC3)CC1)c1ccc(NC(=O)c2ccc(Cl)cc2)cc1,100,93,23
CC(=O)N[C@H](C(=O)Nc1ccc(-c2cccc(-c3nc4cccc(C)c4[nH]3)c2)cc1)C(C)C,89,10,9
CC(C)NCc1ccc(-c2ccc(NC(=O)c3ccc(C#N)cc3)cc2)cc1.O=C(O)C(F)(F)F,90,0,23
COc1ccc2nccc([C@@H](O)CN3CCC(NC(=O)c4ccc5cc[nH]c5c4)CC3)c2c1.CS(=O)(=O)O,91,23,21
O=c1cc(NCCCNCc2cccc(OC(F)(F)C(F)F)c2)[nH]c2ccccc12,81,7,6
O=S(=O)(c1csc2ccccc12)N(CCC(O)(C(F)(F)F)C(F)(F)F)Cc1cccc(O)c1,100,100,0
